# RORgamma inh: blocks mouse ROR gamma transcriptional activity; P51450; Drosophila S2 Gal4-RORgamma UAS-luciferase reporter, 20 h; Potency, µM (doses to about 53.6 µM), without a hit: at the top dose activity change, negative = inhibition, usual class: inhibitors; 5.4% of 310,000 active; AID 2551; note: nearly all actives have a fitted effect of over 60% in size
# Target sequence (P51450 whole entry, looked up, the tested form may be a part): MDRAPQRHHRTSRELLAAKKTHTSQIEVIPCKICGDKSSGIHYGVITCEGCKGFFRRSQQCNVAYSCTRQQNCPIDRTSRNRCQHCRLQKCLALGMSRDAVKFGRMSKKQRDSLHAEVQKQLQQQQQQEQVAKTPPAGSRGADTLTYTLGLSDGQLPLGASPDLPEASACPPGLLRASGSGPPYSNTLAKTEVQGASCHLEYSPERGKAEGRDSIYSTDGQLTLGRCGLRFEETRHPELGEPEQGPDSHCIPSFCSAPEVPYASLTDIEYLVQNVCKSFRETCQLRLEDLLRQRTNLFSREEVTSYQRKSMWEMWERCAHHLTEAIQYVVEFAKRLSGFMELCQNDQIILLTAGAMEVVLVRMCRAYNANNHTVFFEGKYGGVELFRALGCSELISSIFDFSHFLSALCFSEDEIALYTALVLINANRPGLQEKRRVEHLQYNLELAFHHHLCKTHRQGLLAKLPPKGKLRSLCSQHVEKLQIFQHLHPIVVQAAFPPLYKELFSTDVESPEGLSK
#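 Compounds are pin-transferred onto Drosophila Schneider cells expressing a copper-inducible Gal4–ROR gamma transactivation domain fusion. After 1 hr, copper sulfate is added to 700 uM final; luciferase is read 20 hr later.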
# Gal4-VP16 FLuc: Gal4-VP16 reporter inhibition counter-screen | Potency, µM (titrated, usually from 53.6 µM), for inactives: top-dose activity, negative = inhibition, hits mostly inhibitors | Drosophila S2 Gal4-VP16 UAS-luciferase, luminescence, 20 h | 3.5% of 310,000 active;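 note: Gal4-VP16 expression switched on by copper sulfate through the metallothionein promoter; nearly all actives have a fitted effect of over 50% in size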
# Luc counter: blocks Kinase-Glo luciferase, a counter-screen artifact | Kinase-Glo luciferase, ATP luminescence, 8 min | Q27757 | AID 1379 | 0.28% of 200,000 active | Potency, µM (top dose mostly 38.3 µM), for inactives: at the top dose activity change, negative = inhibition, usual class: inhibitors; note: nearly all actives have a fitted effect of over 60% in size
#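 Compound is pinned into ATP-containing buffer (10 uM ATP, imidazole pH 7.2, 7 mM MgCl2). Kinase-Glo luciferase reagent is then added. Light output is recorded following an 8-min room-temperature incubation.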
# Starred values were filed as active, the others as inactive; ? = inconclusive; . = no result shown; [ ] = remark or other dose. In the library only some 6.4% were active in any assay of this set; here they are far more common. Calls come from the whole dose curve; as a rule, active = well fitted curve in the direction sought with a large enough effect; inconclusive = small, poorly fitted or top-dose-only effect, or another doubt; inactive = no such curve, though single readings can be large; an effect the other way counts as inactive or inconclusive. % is set by controls: 0 for no effect and ±100 for the full control effect; potency is the fitted concentration of half-maximal effect.
SMILES,RORgamma inh,Gal4-VP16 FLuc,Luc counter
O=C(NCc1cccs1)c1nc2c(nnn2Cc2ccccc2Cl)c(=O)[nH]1,10µM*,2.8µM*,0%
CCC(C)NC(=S)N1CCN(Cc2ccccc2)CC1 (configuration not stated),27%,?,-2%
Oc1c(C(Nc2cccc(C(F)(F)F)c2)c2cccnc2)ccc2cccnc12 (configuration not stated),2.5µM*,2.8µM*,-3%
CCOC(=O)N1CCN([N+]([O-])=NOc2cc(O/N=[N+](\[O-])N(CC)CC)c([N+](=O)[O-])cc2[N+](=O)[O-])CC1,39%,28%,.
CC(C)(C)c1ccc(C(=O)O)c(C(=O)c2ccccc2)c1,1%,-14%,3%
Cc1nn(-c2ccccc2)c(C)c1C(=O)Nc1nnc(-c2ccco2)o1,0.35µM*,-17%[0.365 µM],-2%
C/C(=N\Oc1cccc(F)n1)c1ccc(Cl)cc1Cl,6%,17%,-3%
CC(C)COc1ccc(C(=O)N/N=C/c2ccoc2)cc1,18µM*,14µM*,.
CCCCN=C1NN=C(c2cccc([N+](=O)[O-])c2)CS1,?,7%,3%
CCOC(=O)C1=NN(c2ccccc2)C2=NC(C)=C(C(=O)OC)C(c3ccc(C)cc3)N12 (configuration not stated),14%,1%,-3%
CCC(=O)N1CCc2cc(S(=O)(=O)CCC(=O)N(C)c3ccc(OC)cc3)ccc21,7%,16%,.
Cc1ccc(OCc2n[nH]c(=S)n2N)cc1C,7.9µM*,4%,-8%
Cc1nc(C(=O)NC(C)C)nn1-c1cc(Cl)cc(Cl)c1,-1%,-5%,-1%
Cc1sc(NC(=S)NC(=O)c2ccco2)c(C#N)c1C,?,16%,4%
CC(Oc1ccc2c3c(c(=O)oc2c1)CCC3)C(=O)NCC1CCC(C(=O)O)CC1 (configuration not stated),-1%,5%,.
CCOC(=O)N1CCN(C(=S)Nc2ccc3nc(N4CCN(CC)CC4)cc(C)c3c2)CC1,3%[10 µM],0%,2%
CCc1ccccc1NC(=O)C1CCCN1C(=O)Nc1ccc(C)cc1 (configuration not stated),1%,5%,.
Cc1cc(C)nc(Nc2ncc(O)n2-c2ccc(C)c(C)c2)n1,-25%,6%,-5%
COc1ccc(/C=N/NC(=O)c2cccnc2)cc1CSc1nc2ccccc2s1,?,20µM*,4%
C1COC1,-26%,8%,.
C=CCOc1ccc(C2NC(=S)NC3=C2CCc2ccccc23)cc1 (configuration not stated),3.5µM*,13µM*,.
CC(Oc1ccc([N+](=O)[O-])cc1)C(=O)NCC1CCCO1 (configuration not stated),-15%,-5%,.
CCN(CC)CC(=O)Nc1sc(C)cc1C(=O)c1ccccc1,7.1µM*,?,.
CC1CCN(C(=S)NC(=O)c2cccs2)CC1,0.25µM*,0.89µM*,-2%
CCc1ccc(NC(=O)CSc2nnc(CNC(=O)c3ccco3)o2)cc1,-5%,0%,.
SMILES,RORgamma inh,Gal4-VP16 FLuc,Luc counter
CCOC(=O)C1CCN(S(=O)(=O)c2cccc3nonc23)CC1,-27%,2%,0%
COCCn1c(=S)[nH]c2sc3c(c2c1=O)CCCC3,4µM*,2.2µM*,.
COc1ccc(-n2nc(C(=O)NCC(=O)NCCCN3CC(C)CC(C)C3)c3ccccc3c2=O)cc1OC (configuration not stated),-17%,-2%,.
CCOC(=O)Cc1csc(N/N=C\c2ccccc2OC)n1,9%,-5%,.
Oc1ccc(/C=N/Nc2ccc(C(F)(F)F)cn2)cc1,4.5µM*,?,-1%
S=C(NCCN1CCOCC1)Nc1ccc(Br)cc1,?,-8%,1%
COc1ccc(N=Cc2cc(Cl)ccc2O)cc1Cl,-5%,1%,.
CCCCS(=O)(=O)N1CCCC(C(=O)Nc2ccc3c(c2)CCC3)C1 (configuration not stated),25%,23%,.
S=c1[nH]ncn1NCc1ccc(Cl)cc1Cl,6.3µM*,?,0%
Nc1ncnc(Nc2ccccc2)n1,17%,5%,.
CCOc1ccc(-c2c(C(=O)N/N=C(\C)c3ccccc3OC)nnn2-c2nonc2N)cc1,5.6µM*,-7%,.
COc1ccc(C=O)cc1Oc1nc(Cl)ncc1F,-3%,1%,-3%
O=C(COc1ccc2ccccc2c1Br)N1CCCCC1,-27%,-8%,.
CCOc1ccc(OCC)c(NC(=O)Cn2c(C)nc3ccccc3c2=O)c1,13%,-5%,-2%
Cc1ccc(-n2c(CNc3cccc(Cl)c3)n[nH]c2=S)cc1,?,-15%,0%
C=CCOC(=O)C(C(C)=O)C(NC(=O)OC)c1ccc2ccccc2c1 (configuration not stated),-9%[10 µM],11%[10 µM],.
O=[N+]([O-])c1cccc(S(=O)(=O)NCCNS(=O)(=O)c2cccc([N+](=O)[O-])c2)c1,36%,1%,.
CS(=O)(=O)c1nc(-c2ccccc2)cc(C(F)(F)F)n1,0.5µM*,1.6µM*,0%
CCN1C(=O)[C@H]2[C@H]3[C@H](O)[C@H](O)C/C(=N/NC(=O)OCc4ccc(OC)cc4)[C@@H]3CC[C@@H]2C1=O,-21%[10 µM],3%[10 µM],.
C[C@H]1COC(=O)[C@H](Cc2ccccc2)NC(=O)[C@@H](C)COC(=O)[C@H](Cc2ccccc2)NC1=O,16%[10 µM],9%[10 µM],.
O=C(Nc1cccc(F)c1)N1CCCC2(CCN(S(=O)(=O)c3ccccc3)CC2)C1,4%,5%,-3%
Cn1nc(-c2ccccc2)c(/C=N/O)c1Cl,12%,8%,-2%
CCOc1ccc(CCNC(=O)c2cc(=O)[nH]c3ccc(S(=O)(=O)N(CC)CC)cc23)cc1OCC,20%,10%,.
Cc1ccc(C(=O)Nc2ccc(Cl)cc2C)c(Cl)c1,-2%,-24%,-1%
CN1CCN(c2ncc3nc(-c4cn(C)c5ccccc45)c(=O)n(CCC#N)c3n2)CC1,-33%,?,.
SMILES,RORgamma inh,Gal4-VP16 FLuc,Luc counter
O=C(N/N=C/c1cc([N+](=O)[O-])ccc1O)c1ccc(COc2ccc3c(c2)CCC3)o1,2.2µM*,1.4µM*,.
O=C(c1cccs1)N1CCC(c2nc3c(nnn3Cc3ccccc3Cl)c(=O)[nH]2)CC1,14%,-6%,.
CN(C)c1nc(C(=O)O)nc(N2CCOCC2)n1,-2%,2%,.
CCOC(=O)c1cnc2cc(C)nn2c1C,-19%,21%,19%
Cn1cccc1CNC(=S)Nc1ccccc1Cl,6.3µM*,-7%,4%
COc1cc(CNn2c(C)n[nH]c2=S)cc(Cl)c1OCc1ccccc1,7.9µM*,-15%,-2%
NC(=O)N=Nc1c(O)n(Cc2ccccc2)c2ccc(Br)cc12,?,-7%,.
Cc1[nH]n(-c2ccccc2)c(=O)c1/C=N\NC(=O)C1COc2ccccc2O1 (configuration not stated),0.79µM*,1.1µM*,-1%
O=C(c1ccc(C(F)(F)F)cc1)N1CCN(S(=O)(=O)c2ccc3c(c2)OCCCO3)CC1,13µM*,-4%,.
CN(C)S(=O)(=O)c1cccc(-c2nn(-c3ccccc3)cc2/C=C(\C#N)c2nc3ccccc3[nH]2)c1,25%,-9%,1%
Cc1sc2ncnc(Sc3nnnn3-c3ccc(Cl)cc3)c2c1C,4µM*,7.1µM*,1%
CCOc1ccccc1/C=N/NC(=O)c1c(C)nc2ccc(Br)cn12,-25%,-4%,.
Cc1cc(C(=O)Nc2ccc3c(c2)CCC3)c2ccccc2n1,31%,-7%,-6%
COC(=O)c1ccc(NC(=S)NC2CCCCC2)cc1,7.1µM*,?,-2%
c1cnc2c(OCc3nc4ccccc4[nH]3)cccc2c1,?,?,-9%
